For 35 molecules, composite z-score results are on record in PubChem BioAssay.

The test deals with Neuregulin-1 EGF-like domain. The experiment in a line: binders of neuregulin-1 EGF-like domain, primary screen, biochemical, small-molecule microarray, 635 nm fluorescence (AID 1081).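 Note: binding of the protein to compounds printed on small-molecule microarray slides.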 The following applies: small-molecule microarray binding, higher = more signal.
`CC1CC/C=C\[C@H]2OC34C=CCN(C(C)(C)C)C(=O)[C@H]3N(CCCCCO)C(=O)[C@@H]4C2C(=O)O1` (stereo not given in full) gave a composite z-score of 0.479.
The value for `COc1cc(NN2C(C(O)c3cc(OC)c(OC)c(OC)c3)C=CC3C(=O)N(C)C(=O)C32)cc(OC)c1OC` (stereo not given) was 1.23; that for `[N-]=[N+]=NCc1ccccc1[C@H]1OC(c2ccc(OCCCO)cc2)=N[C@@]1(Cc1ccccc1N=[N+]=[N-])C(=O)NCC(O)CO` (stereo not given in full) was 1.13.
In the case of `C=C(COC)/C(=C/C[C@H](OC(=O)c1ccncc1)c1ccccc1OCCO)c1cc(C(=O)OC)ccc1OC` it was 0.869; in that of `CC(C)=C1C(=O)C(c2ccccc2)=C2CN3C(=O)N(CCc4ccccc4)C(=O)[C@]3(Cc3ccc(C(F)(F)F)cc3)[C@H]21`, 0.844; in that of `NCCCCCCNC(=O)[C@@H]1C[C@@H]2C(=O)N[C@@H](CCCCN)C(=O)N2[C@@H]1c1ccc(O)cc1`, 1.25.
The value for `CC(C)[Si](C#CCCCC#N)(O[C@H](c1ccccc1)c1cn(Cc2ccccc2)nn1)C(C)C` was 1.13; that for `CC(C)c1ccc(NN2C(C(O)c3ccc(C#N)cc3)C=CC3C(=O)N(c4ccccc4)C(=O)C32)cc1` (stereo not given) was 1; that for `COC(=O)[C@]1(CCS(=O)(=O)c2ccccc2)N=C(c2ccc(OCCCO)cc2)O[C@@H]1c1ccccc1N=[N+]=[N-]` was 1.37.
In the case of `C=C[C@H](C)[C@H](OC(=O)Nc1ccc(SC)cc1)c1ccc(OCCO)cc1`, the composite z-score came to 1.15.
In the case of `Cc1ccc(S[C@]2(C(=O)NCC(F)(F)F)CC(=O)N(Cc3cc(C(F)(F)F)cc(C(F)(F)F)c3)[C@@H]2c2ccc(CO)cc2)cc1`, the composite z-score is -0.353.
In the case of `O=C1OCCC=C[C@H]2OC34C=CCN(c5ccc6ccccc6c5)C(=O)[C@H]3N(CCCO)C(=O)[C@@H]4C12` (stereo not given in full) it was -0.948; in that of `O=C1O[C@H](c2ccccc2)[C@H](c2ccccc2)N2[C@H]1[C@@H](C(=O)O)[C@]1(C(=O)Nc3ccc(C#CCCO)cc31)[C@H]2c1ccccc1OCCO`, 1.23.
The value for `COC(=O)[C@@]1(Cc2ccc(F)cc2)[C@H]2c3cc(C(=O)N4CCCC4)n(CCc4c[nH]c5ccccc45)c3C[C@H]2CN1C(=O)c1ccccc1` was 1.22; that for `[N-]=[N+]=Nc1ccccc1C[C@]1(C(=O)N2CCOCC2)COC(c2ccc(OCCCO)cc2)=N1` was 1.19.
The value for `C=CCN1C(=O)[C@]2(CCC(=O)OC(C)(C)C)N=C(c3ccc(OCCCO)cc3)O[C@@H]2c2ccccc21` was 0.542.
Take `O=C1OCCC=C[C@H]2OC34C=CCN(Cn5nnc6ccccc65)C(=O)[C@H]3N(CCCO)C(=O)[C@@H]4C12` (stereo not given in full): the composite z-score was found to be 0.437.
In the case of `COCCOC(=O)N1C(=O)[C@@]2(c3ccccc31)[C@H](c1ccc(O)cc1)N1[C@H](c3ccccc3)[C@H](c3ccccc3)OC(=O)[C@H]1[C@@H]2C(=O)N1CCN(c2ncccn2)CC1` it was 1.07.
In the case of `Cc1ccc(S[C@]2(C(=O)NCC(F)(F)F)CC(=O)N(Cc3cc(C(F)(F)F)cc(C(F)(F)F)c3)[C@@H]2c2ccc(CO)cc2I)cc1` it was 0.434; in that of `C#CCN([C@@H](Cc1ccccc1)C(=O)OC)[C@@H](/C=C/C1CC1)[C@H](O)Cc1ccccc1`, -0.351.
In the case of `CC(C)C(CO)N1C(=O)[C@@H]2[C@H]3C(=O)OCC=C[C@H]3OC23C=CCN(c2ccc(Cl)cc2)C(=O)[C@@H]13` (stereo not given in full) it was 0.436.
With `COC(=O)[C@@]1(Cc2ccc(F)cc2)[C@H]2c3cc(C(=O)N4CCCC4)n(Cc4ccc(C)c(F)c4F)c3C[C@H]2CN1C(=O)c1ccccc1`, the composite z-score worked out at 1.35.
In the case of `COc1ccccc1CN1C(=O)c2ccccc2[C@](Cc2ccccc2I)(C(=O)O)[C@@H]1c1ccc(CO)cc1` it was 1.27; in that of `COc1ccc([C@H]2OC[C@@H]3C[C@H](Cc4ccccc4)C(=O)N32)cc1`, 0.684; in that of `COCCOC(=O)N1C(=O)[C@@]2(c3cc(C#CC4(O)CCCCCC4)ccc31)[C@H](c1ccc(O)cc1)N1[C@H](c3ccccc3)[C@H](c3ccccc3)OC(=O)[C@H]1[C@@H]2C(=O)N1CCN(c2ncccn2)CC1`, 1.24.
`CCCC1(C(=O)OC)C=C2C(=C(C)C(=O)C2C)CN1` (stereo not given) had a composite z-score of 0.188.
In the case of `COc1cc(NN2C(C(O)c3ccco3)C=CC3C(=O)N(C)C(=O)C32)cc(OC)c1OC` (stereo not given) it was 1.38; in that of `CCCNC(=O)[C@@H]1c2ccccc2C(=O)N(Cc2ccc(OC(F)(F)F)cc2)[C@H]1c1ccc(CO)cc1`, 1.24.
For the molecule `C=CC[C@@H](OC(=O)Nc1ccc(OC)cc1)c1ccc(O)c(F)c1`, the composite z-score amounted to 1.13.
`CCCC[C@@H](O)C1=C(COC)C[C@H]2C(=O)N(Cc3ccccc3)C(=O)[C@H]2[C@H]1CO` returned a composite z-score of 0.159.
`CC(C)NC(=O)[C@@]1(c2ccc([N+](=O)[O-])cc2)CC(=O)N(C2CCCCC2)[C@@H]1c1ccc(CO)cc1`: the composite z-score turned out to be 1.35.
With `CC1CC/C=C\[C@H]2OC34C=CCN(c5ccc(Cl)cc5)C(=O)[C@H]3N(C(C)CO)C(=O)[C@]4(C)C2C(=O)O1` (stereo not given in full), the composite z-score amounted to 0.886.
The value for `COc1cc2c(cc1O)C(C1CC1)N(Cc1cccc(OC(F)(F)F)c1)CC2` (stereo not given) was 0.857.
With `CC(c1ccccc1)C(O)C1C=CC2C(=O)N(C)C(=O)C2N1Nc1ccccc1` (stereo not given), the composite z-score turned out to be 1.25.
In the case of `CCOC(=O)C1=CC[C@@H](c2ccccc2F)N(S(=O)(=O)c2ccc(C)cc2)[C@H]1c1ccccc1` it was 0.677.
